An excerpt weighted towards active compounds, which were near 5.4% of everything screened.
A3G deaminase = inhibitors of human APOBEC3G DNA deaminase; recombinant A3G, ssDNA deamination FAM/TAMRA fluorescence; 0.28% of 330,000 active; inhibition, % at 20 µM;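 active means inhibition of at least 40% at 20 µM, with no more than 30% in the related APOBEC3A deaminase screen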;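 further: plate controls were DMSO wells with A3G for no effect and wells lacking A3G enzyme for full effect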
ALR inh = inhibitors of human sulfhydryl oxidase ALR; 3.8% of 290,000 active; purified ALR, DTT oxidation, H2O2 HRP-luminol luminescence; P55789; inhibition, % (concentration not given with the values);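 active means mean replicate inhibition above about 79%, with every replicate also reaching it, limit read from the data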
Target sequence (P55789 whole entry, looked up): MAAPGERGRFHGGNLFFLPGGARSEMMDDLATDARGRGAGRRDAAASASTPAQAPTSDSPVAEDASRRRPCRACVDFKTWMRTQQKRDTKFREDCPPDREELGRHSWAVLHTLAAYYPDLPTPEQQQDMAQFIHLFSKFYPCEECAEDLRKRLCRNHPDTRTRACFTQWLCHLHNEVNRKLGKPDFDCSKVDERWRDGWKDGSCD
PHOSPHO1 block = blocks human PHOSPHO1 phosphatase activity; recombinant PHOSPHO1, absorbance phosphatase assay; inhibition, % at 13.3 µM; 1.1% of 290,000 active; in the data active means inhibition above about 60%
Target sequence (Q8TCT1 whole entry, looked up): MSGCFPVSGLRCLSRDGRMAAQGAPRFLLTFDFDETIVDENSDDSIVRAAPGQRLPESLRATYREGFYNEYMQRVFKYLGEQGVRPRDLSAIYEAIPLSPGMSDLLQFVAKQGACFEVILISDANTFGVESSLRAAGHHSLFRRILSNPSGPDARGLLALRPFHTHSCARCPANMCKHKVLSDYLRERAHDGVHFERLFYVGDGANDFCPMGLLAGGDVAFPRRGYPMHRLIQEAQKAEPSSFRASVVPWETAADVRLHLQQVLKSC
APOBEC3A inh = human APOBEC3A DNA deaminase inhibition. P31941. recombinant A3A, FAM/TAMRA ssDNA deamination fluorescence. inhibition, % at 20 µM. 0.41% of 330,000 active. AID 493011;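 active means at least 40% inhibition at 20 µM here, with at most 30% in a related deaminase screen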;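 further: plate controls were A3A with DMSO for no effect and wells lacking A3A enzyme for full effect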
rCAG RNA binder = r(CAG) repeat RNA binding; TO-PRO-1 dye displacement fluorescence; inhibition, % at 3 µM; 1.3% of 370,000 active;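 active means inhibition above the plate cutoff, the mean of all test compounds on that plate plus 3 SD, cut at about 35% in these data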;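 further: 0% = DMSO alone and 100% = 100 µM mitoxantrone as full dye displacement; higher means more dye released from RNA so lower well fluorescence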
aDG glyco up = alpha-DG glycosylation activation; Pro5-aDG cells, alpha-DG glycosylation AlphaScreen (IIH6); 0% Pro5, 100% B10-LARGE cell signal; activation, % at 10 µM; 0.22% of 360,000 active; AID 624168;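 active means activation of at least 8% versus controls, or a plate z-score of at least 8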;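 further: Pro5 are CHO cells carrying HIG-tagged alpha-DG that lacks glycosylation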
* hit, by the source's call; . = no result shown.

SMILES	A3G deaminase	ALR inh	PHOSPHO1 block	APOBEC3A inh	rCAG RNA binder	aDG glyco up
CC(=O)c1cc(-c2ccc(Cl)c(C(F)(F)F)c2)c(=O)n2c1CCC2	.	.	.	.	-1	.
CCCCOc1ccc(CSC2=NCCN2)cc1[N+](=O)[O-]	-9	100*	17	5	1	0
Cc1c(/C=C(\CC(=O)O)c2nc3ccccc3s2)cc(C#N)n1C	-2	-2	45	-8	10	0
O=C(NCc1n[nH]c(=S)n1-c1ccc(Br)cc1)c1ccc(S(=O)(=O)N2CCCCC2)cc1	-2	39	-136	-5	21	0
Cc1cc(C(=O)CSc2nnc(-c3ccccc3)n2C)c(C)n1C	-6	6	24	-5	0	0
Cn1c(=O)c(=O)n(C)c2cc(S(=O)(=O)CCC(=O)NCc3ccccc3)ccc21	5	99*	-40	5	1	0
Cc1snc(SCC(=O)c2ccc([N+](=O)[O-])cc2)c1C#N	50*	.	72*	-3	17	0
CC(Nc1nc(-c2ccc3c(c2)NC(=O)CO3)cs1)c1ccccc1 (configuration not stated)	0	98*	28	-1	3	1
COc1cc(/C=N/Nc2nc(C)cc(=O)[nH]2)ccc1O	-5	98*	20	-8	3	0
CC(=O)Nc1ccc(C2=NN(C)C(=NCc3ccccc3)SC2)cc1	4	99*	2	6	5	0
O=C(Oc1coc(CSc2ncccn2)cc1=O)c1cccc([N+](=O)[O-])c1	2	97*	6	3	-4	0
COc1ccccc1NC(=O)C(=O)N/N=C/c1cccs1	-9	-3	-4	10	3	0
Cc1ccc2c(c1)C(CS(=O)(=O)NCc1ccccc1)NC2 (configuration not stated)	.	.	.	.	9	.
O=C1[C@@H](C2CC2)[C@@H]2c3ccccc3C=NN2[C@@H]2c3ccccc3C=NN12	.	.	.	.	3	.
CSC1=C(C#N)C(c2ccc(C)cc2)C2=C(CCCC2=O)N1 (configuration not stated)	-5	-2	14	1	1	0
COCCn1nnnc1C(c1cc2cc(C)ccc2[nH]c1=O)N1CCCCCC1 (configuration not stated)	12	-14	92*	-1	.	0
COC(=O)c1c(NC(=O)C2CC=CCC2C(=O)O)sc(C)c1C (configuration not stated)	-5	-2	16	-1	8	0
O=C(OCc1cn(Cc2ccc(C(F)(F)F)cc2)nn1)N1CCOCC1	.	.	.	.	3	.
Cc1ccc(NC(=O)CSCC(=O)O)cc1	-11	98*	26	-6	-1	0
O=C(O)CS(=O)CC(=O)Nc1cccc(C(F)(F)F)c1 (configuration not stated)	3	99*	46	4	1	0
Nc1nc(CSc2nc3ccccc3s2)nc(N2CCOCC2)n1	0	99*	45	2	-5	0
N#CC1=C2SCN(Cc3ccco3)CN2C(=O)CC1c1cccc2ccccc12 (configuration not stated)	5	-6	39	-3	37*	0
CCN(CC)c1ccc(NC(=O)c2ccccc2F)cc1S(=O)(=O)Nc1ccccc1OC	32	-8	64*	3	7	0
COC1=CC(=Cc2c(N)n3nc(CC(=O)N4CCOCC4)sc3nc2=O)C=C(OC)C1=O	7	51	30	1	8	0
COc1ccc(Cn2c(CO)cnc2SCC(=O)Nc2cccc(NC(C)=O)c2)cc1	-3	99*	-9	-6	3	0
SMILES	A3G deaminase	ALR inh	PHOSPHO1 block	APOBEC3A inh	rCAG RNA binder	aDG glyco up
COc1ccc(NC(=O)CSc2nnc(C)c3ccccc23)cc1	3	99*	29	6	0	0
Cc1ccc(NCN2C(=O)C3C4CCC(C4)C3C2=O)cc1 (configuration not stated)	-2	14	-1	-3	.	.
CCOC(=O)CCCCCC(=O)Nc1ccc2c(c1)C(=O)N([C@H](C)CO)C[C@H](C)[C@@H](CN(C)S(C)(=O)=O)OCCCC[C@@H](C)O2	.	.	.	.	0	2
CCCn1c(SCC(=O)c2ccc3c(c2)OCCO3)n[nH]c1=O	-15	27	17	-2	-2	0
C/C(N)=C(/C#N)C(=O)CSc1nnc(Nc2c(C)cccc2C)s1	8	-20	67*	17	7	0
Cc1cc(Nc2ccccc2)n(-c2ccccc2)n1	-5	98*	12	-3	1	0
Cc1ccc2nc(NC(=O)CSc3nncc(=O)n3N)sc2c1	18	99*	-4	3	3	0
COC(=O)c1c(NC(=O)C2CC=CCC2C(=O)O)sc(C(N)=O)c1C (configuration not stated)	-8	99*	12	-15	12	0
C[C@H](NS(=O)(=O)c1ccc(Cl)cc1)C(=O)OCC(=O)Nc1cc(S(=O)(=O)N2CCOCC2)ccc1Cl	.	.	.	.	3	0
Cc1onc(-c2ccccc2Cl)c1C(=O)Nc1nnc(-c2ccc(F)cc2)s1	0	7	2	6	14	3
CCN(CCCNC(=O)CN(C)S(=O)(=O)c1cccc2nsnc12)c1cccc(C)c1	1	99*	24	-1	-4	0
Cc1cccc(N2CCN(C(=O)CCN3C(=S)NC(C)(C)CC3C)CC2)c1C (configuration not stated)	-9	.	1	-3	-10	0
C/C(=C\C(=O)c1ccc(Cl)cc1)NCc1ccc2c(c1)OCO2	0	-1	85*	3	-3	0
COC(=O)c1ccccc1CSc1nsc(/C=C/N(C)C)c1C#N	2	.	-144	-4	.	0
Cn1c(CS/C(N)=N/N=C/c2ccccc2)c(Br)c(=O)n1-c1ccccc1	-1	98*	-13	0	2	0
O=S(=O)(N/N=C1\CC(c2ccccc2)Oc2ccccc21)c1ccccc1 (configuration not stated)	-6	96*	3	1	28	0
C=CCN1C(=O)[C@H](CC(=O)NCCCOCCCC)[C@@]2(C(=O)OCC)CCCC=C12	.	.	.	.	8	.
CN1CCCCC(NC(=O)c2ccc(Cl)cc2Cl)C1=O (configuration not stated)	.	.	.	.	2	.
COc1cc(/C=N/NC(=O)CNc2n[nH]c(=O)[nH]c2=O)ccc1O	-7	98*	-2	1	0	0
CCOc1ccc(NC(=O)CSc2nc(O)c(C)c(=O)n2-c2ccc(F)cc2)cc1	2	100*	32	3	9	0
CN(Cc1n[nH]c(=S)n1C)S(=O)(=O)c1ccccc1	32	85*	-133	-5	-1	0
COC(=O)C1=C(C)N(Cc2ccccc2C(F)(F)F)C(=NCc2cc(OC)c(OC)c(OC)c2)NC1c1cccc(Cl)c1 (configuration not stated)	.	.	.	.	4	.
CCOC(=O)[C@]12CCCC=C1N(Cc1ccc(OC)cc1)C(=O)[C@@H]2CC(=O)NCCCOC	.	.	.	.	0	.
Cc1ccc(NC(=O)CN2C(=O)NC3(CCCCC3C)C2=O)cc1S(=O)(=O)N1CCOCC1 (configuration not stated)	.	.	.	.	4	0
N#Cc1ccsc1NC(=O)CSc1ncnc2ccccc12	18	98*	1	8	21	0
Cc1ccc(NNC(=O)c2ccno2)cc1Cl	8	99*	33	-3	3	0
Cc1nc(N)sc1N=Nc1ccc(Br)cc1	-2	99*	32	1	12	0
C=CCn1c(N)c(C(=O)N2CCOCC2)sc1=S	-7	99*	-25	-4	0	0
c1ccc(-c2nc3nc4ccccc4nc3n2CC2CCCO2)cc1 (configuration not stated)	-6	.	12	-5	-6	0

Assay outcomes (PubChem BioAssay)
